PubChem BioAssay (NCATS)
Results filed as inconclusive are left out. A number with no mark means an inactive call. Calls of active or inactive are those of the source. The call rests on the fitted dose curve; in most records, active means well fitted inhibition curve with a large enough effect; inconclusive means small, poorly fitted or top-dose-only effect; inactive means no such curve, though single readings can be large or run the other way.

Target: Cytochrome P450 2C19 (Homo sapiens) (UniProt P33261)
Assay: qHTS Assay for Inhibitors and Substrates of Cytochrome P450 2C19 (AID 899); further: nearly all actives have a fitted effect of over 60% in size
Conditions: recombinant CYP2C19, luciferin-H EGE luminescence; series mostly up to 11.4 µM; activity, negative = inhibition: at the top concentration
Method in brief: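 Signal comes from luciferase acting on luciferin released by CYP2C19-mediated hydroxylation of Luciferin-H EGE, 10uM (KM). Assay mix: 5nM enzyme, 50mM KPO4; 60 min at 37C with NADPH regeneration. Data normalized against 57uM ketoconazole.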
On the % scale 0 is the no-effect control and ±100 the full control effect; potency means the concentration at half of the fitted maximal effect.

Sequence of Cytochrome P450 2C19 (Homo sapiens) (P33261 whole entry, looked up): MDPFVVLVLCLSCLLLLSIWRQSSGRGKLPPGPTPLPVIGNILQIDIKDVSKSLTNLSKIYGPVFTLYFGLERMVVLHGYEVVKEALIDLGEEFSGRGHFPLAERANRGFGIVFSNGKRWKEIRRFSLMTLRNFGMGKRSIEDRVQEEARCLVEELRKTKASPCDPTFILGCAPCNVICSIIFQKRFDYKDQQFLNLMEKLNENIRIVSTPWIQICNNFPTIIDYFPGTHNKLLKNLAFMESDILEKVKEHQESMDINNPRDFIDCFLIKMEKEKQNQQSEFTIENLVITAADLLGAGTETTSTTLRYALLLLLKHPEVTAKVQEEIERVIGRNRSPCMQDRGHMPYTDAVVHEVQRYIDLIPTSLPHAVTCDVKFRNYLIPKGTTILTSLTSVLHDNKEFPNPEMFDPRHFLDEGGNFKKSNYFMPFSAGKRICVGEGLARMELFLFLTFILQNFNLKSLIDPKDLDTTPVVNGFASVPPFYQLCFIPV

SMILES	activity, negative = inhibition	Potency
C[C@@H]1/C=C\CC(=O)OC[C@H](C)C(=O)N[C@@H](C)C(=O)OC1	64%	–
O=C1[C@H]2[C@H]3[C@H](O)[C@H](O)C/C(=N/OC[C@@H](O)COCc4ccco4)[C@@H]3CC[C@@H]2C(=O)N1C[C@@H]1CCCO1	13.1%	–
CO[C@@H]1COC(=O)[C@H](Cc2ccccc2)NC(=O)C/C=C\[C@@H](C)[C@H](OC)COC(=O)[C@@H](C)NC(=O)C/C=C\[C@H]1C	51.2%	–
C[C@H]1COC(=O)[C@H]2CCCN2C(=O)[C@@H](C)COC(=O)[C@H](Cc2ccccc2)NC1=O	54.5%	–
CC(C)=CCC/C(C)=C/CO/N=C1/C[C@@H](O)[C@@H](O)[C@@H]2[C@@H]3C(=O)N(Cc4ccccc4)C(=O)[C@H]3CC[C@@H]12	62.5%	–
C#CCCCO/N=C1/C[C@@H](O)[C@@H](O)[C@@H]2[C@@H]3C(=O)N(Cc4ccccc4)C(=O)[C@H]3CC[C@@H]12	46.4%	–
CC(=O)OC[C@@H]1O[C@H](C/C=N\O[C@@H](C)c2cn([C@H]3COC[C@H]3O)nn2)C=C[C@@H]1OC(C)=O	69.6%	–
COC(=O)[C@H](Cc1ccccc1)NC(=O)[C@@H](C)CO	–	1260 nM (active)
C[C@@H]1O[C@H]2C3=C(C(=O)[C@H]4O[C@@H]4[C@H]3O)[C@@H]1[C@@H]1[C@@H](C)OC=C3[C@H](O)[C@H]4O[C@@H]4/C(=N\OCc4ccccc4)[C@]312	–	631 nM (active)
COc1ccc(O[C@H]2C=C[C@@H](c3ccccc3)O[C@@H]2CO/N=C(\C)CCN2CCc3nc(-c4ccccc4)c(-c4ccccc4)cc3C2)cc1	–	251 nM (active)
